Data as given in ChEMBL document CHEMBL4513149, “CO-ADD screening of MMV (CH) - MMV compounds” (2021).
In all, about 23,000 compounds went through this assay and about 30 (0.1%) showed an effect of 50% or more. The sample as a whole holds a higher share of strong results than the screen did. Entries with a potency or affinity are not part of this list.

What follows are compounds tested on Pseudomonas aeruginosa. Details: Concentration 20 uM; ASSAY_TEST Inhibition of Bacterial Growth; detection method Absorption (OD600); MEDIA CAMHB; plate type 384well; NBS; CORNING #3640; time 18 hr.

Compound | Inhibition [%]
Cl.O=C(Nc1ccc(N2CCNCC2)nc1)c1oc(-c2ccccc2)nc1C(F)(F)F | -17.92
N=C(N)c1ccc(-c2cc(-c3ccccc3)on2)cc1 | 13.36
CC(C)=CCC/C(C)=C\CNCCNC1C2CC3CC(C2)CC1C3 (centres undefined) | 27.33
O=C(c1ccc(F)cc1)N(CCNc1ccccc1)c1ccccc1 | 12.58
